The nature of assay [1]: differential killing of epithelial or mesenchymal cells, primary screen, imaging, PC-3E GFP, TEM4-18 mCherry, co-culture (AID 1345086).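 As to all read-outs here: cells exposed to compound for 72 h before imaging.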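 As to red/green cell ratio (normalised): normalised mesenchymal count divided by normalised epithelial count so high means epithelial killing.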 The conditions noted are these: imaging cell counts, at 1 µM; for red/green cell ratio (normalised): actives lie on both sides.
The subject of assay [2] is Aerobactin synthetase IucA (Klebsiella pneumoniae hvKP1). Briefly: Biochemical IucA enzyme inhibition primary screen of the Spectrum library (AID 1346200; call rule not given here;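 also: 100% = wells without compound and 0% = wells lacking enzyme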). The settings on record: malachite green pyrophosphate, A620, at 8 µM, stronger effect = lower value.
The target in assay [3] is ATP-dependent translocase ABCB1 (Homo sapiens) (UniProt P08183). In words: MDR1 (ABCB1) efflux transporter inhibition, cell-based (AID 377; in the data active = fluorescence slope change above about 50%). The settings on record: MDR1-expressing cells, fluorescent substrate accumulation slope; stronger effect = higher value; concentration not given here.
Chain of ATP-dependent translocase ABCB1 (Homo sapiens) (P08183 whole entry, looked up): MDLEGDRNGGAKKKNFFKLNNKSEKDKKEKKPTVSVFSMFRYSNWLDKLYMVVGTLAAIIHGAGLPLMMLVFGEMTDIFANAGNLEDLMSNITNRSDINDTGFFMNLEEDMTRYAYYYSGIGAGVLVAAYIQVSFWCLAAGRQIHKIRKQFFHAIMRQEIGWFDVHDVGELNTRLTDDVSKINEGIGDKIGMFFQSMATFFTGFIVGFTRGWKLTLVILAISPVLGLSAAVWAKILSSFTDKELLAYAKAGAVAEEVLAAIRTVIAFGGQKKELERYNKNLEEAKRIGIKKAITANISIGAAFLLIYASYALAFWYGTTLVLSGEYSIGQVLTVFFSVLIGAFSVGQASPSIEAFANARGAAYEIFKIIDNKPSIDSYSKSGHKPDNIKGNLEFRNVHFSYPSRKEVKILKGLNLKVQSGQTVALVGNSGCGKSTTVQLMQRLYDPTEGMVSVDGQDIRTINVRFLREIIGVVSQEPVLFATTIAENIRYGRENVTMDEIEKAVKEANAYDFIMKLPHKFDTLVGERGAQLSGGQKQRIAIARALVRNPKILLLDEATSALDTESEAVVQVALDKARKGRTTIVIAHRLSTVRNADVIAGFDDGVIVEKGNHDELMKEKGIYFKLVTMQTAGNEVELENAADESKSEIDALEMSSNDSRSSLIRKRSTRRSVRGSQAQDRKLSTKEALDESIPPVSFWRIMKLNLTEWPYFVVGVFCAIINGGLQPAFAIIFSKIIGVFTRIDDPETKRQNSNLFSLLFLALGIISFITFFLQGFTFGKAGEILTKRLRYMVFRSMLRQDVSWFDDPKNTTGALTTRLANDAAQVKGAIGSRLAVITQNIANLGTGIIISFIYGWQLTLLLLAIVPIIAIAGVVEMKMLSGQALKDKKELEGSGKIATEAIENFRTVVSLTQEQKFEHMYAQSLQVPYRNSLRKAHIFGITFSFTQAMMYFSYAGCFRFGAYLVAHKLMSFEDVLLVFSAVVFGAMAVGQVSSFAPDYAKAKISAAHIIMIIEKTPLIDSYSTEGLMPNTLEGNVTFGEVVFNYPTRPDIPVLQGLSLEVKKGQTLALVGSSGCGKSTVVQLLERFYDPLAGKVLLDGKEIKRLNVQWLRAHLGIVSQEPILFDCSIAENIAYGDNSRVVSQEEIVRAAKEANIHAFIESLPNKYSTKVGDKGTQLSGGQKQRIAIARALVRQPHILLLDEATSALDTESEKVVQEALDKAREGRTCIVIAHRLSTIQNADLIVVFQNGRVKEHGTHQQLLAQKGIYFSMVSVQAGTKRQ
Assay [4] is described as follows: circadian clock period modulators, cell-based, LOPAC library, luminescence reporter (AID 2774; call rule not given here;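 also: values are relative to mean of DMSO wells on each plate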). The conditions noted are these: circadian reporter cells, at 7 µM, actives lie on both sides.
Assay [5] can be described thus: hESC survival regulators, cell-based (AID 493140; call rule not given here;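 also: cells exposed to compounds for four days before counting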). The conditions noted are these: human embryonic stem cell survival screen; stronger effect = higher value.
Assay [6] in a line: liver-stage malaria parasite growth inhibition, primary screen, cell-based, HepG2, luciferase luminescence, HepG2 viability (AID 624349; in the data active = parasite load remaining mostly below about 12%, no sharp cut-off; inactive = mostly above about 10%;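 also: 100% = mean of DMSO negative control wells on the same plate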). The conditions noted are these: P. berghei liver stage in HepG2, luciferase luminescence, concentration not given here; parasite load remaining: stronger effect = lower value; viability: measured here: HepG2 viability without parasites.
Assay [7] concerns Hepatitis C virus NS3 helicase. In words: HCV NS3 helicase inhibitors, primary screen, biochemical, fluorescence polarization, LOPAC1280 library (AID 687035; in the data active = inhibition above about 37%). The conditions noted are these: Purified HCV NS3 helicase, Cy5-dT15 ssDNA binding fluorescence polarization; stronger effect = higher value; concentration not given here. For orientation: Polarisation of emitted light reports the rotation of a fluorescent probe.

Assay [8] can be described thus: Cy5 fluorescence quenching or enhancement artefacts, artefact control for HCV NS3 helicase inhibitor project, biochemical, LOPAC1280 (AID 687037; call rule not given here). The conditions noted are these: Cy5-DNA-NS3h complex fluorescence interference counterscreen. (In general: Counterscreens check selectivity or assay interference.)
The test system of assay [9] is Aerobactin synthetase IucA (Klebsiella pneumoniae). Briefly: IucA aerobactin synthetase inhibitors, biochemical, Tocris library, absorbance (AID 1345561; call rule not given here;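 also: 100% = enzyme without compound and 0% = no enzyme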). The conditions noted are these: purified IucA enzyme assay, absorbance (OD) read-out; stronger effect = lower value;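 tested at 8 µM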.
Assay [10] concerns Aerobactin synthetase IucA (Klebsiella pneumoniae, hypervirulent). In words: IucA enzyme inhibition, biochemical, LOPAC library, absorbance readout (AID 1346212; call rule not given here;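 also: 100% = no compound wells and 0% = no enzyme wells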). The settings on record: IucA enzyme assay, absorbance (OD) readout; stronger effect = lower value;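 tested at 8 µM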.
Assay [11] in a line: inhibitors of Cryptococcus chitosan production, flow cytometry, Cibacron Brilliant Red staining (AID 1347148; call rule not given here;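 also: compound exposure lasted three days at 37 degrees C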). The settings on record: Cryptococcus neoformans chitosan, stronger effect = lower value; at 10 µM unless noted.
A short description of assay [12]: phospholipid biosynthesis inhibitors in animal cells, primary screen, cell-based, LOPAC library, screen 4 (AID 1347384; call rule not given here). The settings on record: phospholipid biosynthesis inhibition screen, at 10 µM.
Assay [13] can be described thus: survival rescue of mitochondrial mutant cells in low glucose, primary screen, MELAS cybrids, Rieske KO mouse fibroblasts, CellTiter-Glo (AID 1508586;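 active = mean z-score across replicates of 1.96 or higher in either the MELAS or the Rieske mutant cell line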;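 also: z relative to plate mean and SD of compound and empty wells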).
Assay [14] is described as follows: viability rescue of complex I mutant cybrids, primary screen, cell-based, galactose medium, ATP luminescence (AID 1645843;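 active = z-score of at least 1.8 in each of two replicates, scored against plate mean and spread of sample wells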;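 also: positive z means more ATP and so rescue of galactose-driven cybrid death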). The settings on record: complex I mutant cybrid cells, 72 h, stronger effect = higher value.
Where [15] appears, read: measured here: epithelial PC-3E GFP cell survival.
Where [16] appears, read: measured here: mesenchymal TEM4-18 mCherry cell survival.
The mark [17] stands for this setting: counts scaled to control wells, 1 = unselective.

Where “and” joins values, the source holds several entries; their conditions need not be identical. Equal entries are not always repeated. Inconclusive results are not listed. Calls of active or inactive are those of the source.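 The calls were made as follows, unless noted: active = compounds killing one labelled cell type while sparing the other, by normalised counts and ratio limits, not self-fluorescent; inactive = the rest.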

This is an account of results in PubChem BioAssay.

Regarding `C[C@]12CCC3C(CC[C@@H]4CC(=O)CC[C@]34C)C1CCC2=O` (stereo partly specified), the red/green cell ratio (normalised) in assay [1] is 1.04 (inactive). For the same compound, the normalised cell number in assay [1] (setting [15]) worked out at 0.88; in [1] (setting [16]), 0.91.

Regarding `C[C@@H]1CC[C@@]2(NC1)OC1CC3C4CC=C5C[C@@H](O)CC[C@]5(C)C4CC[C@]3(C)C1[C@@H]2C` (stereo partly specified), the red/green cell ratio (normalised) in assay [1] (setting [17]) was 1.02 (inactive). For the same compound, the figures for the normalised cell number in assay [1] (setting [15]) and in [1] (setting [16]) were 1.11 and 1.13, respectively.

Consider `c1ccc(S[C@@H]2OC3COC(c4ccccc4)OC3[C@H]3NC32)cc1` (stereo partly specified), for which, in assay [1] (setting [17]), the red/green cell ratio (normalised) was 0.98 (inactive). For the same compound, the normalised cell number stood at 1.08 in assay [1] (setting [15]) and 1.06 in assay [1] (setting [16]).

Consider `O=C1CCCC2C3CC(CN12)[C@@H]1CCCCN1C3` (stereo partly specified), for which the red/green cell ratio (normalised) in [1] (setting [17]) is 1.13 (inactive). For the same compound, the values for the normalised cell number in [1] (setting [15]) and in [1] (setting [16]) were 0.86 and 0.98, respectively. In addition, the activity remaining in assay [2] was 119% (inactive).

As for `NCCc1c[nH]c2ccc(O)cc12`, in assay [3], the fluorescence slope change is 73.4% (active). The period change in [4] is -0.28 h (inactive). Besides, in assay [5], the survival was 12.7 (inactive). The parasite load remaining in assay [6] is 63.9% (inactive) and 71.4% (inactive). In addition, the viability (usually a read-out of living cells in per cent, often relative to untreated cells) in assay [6] is 113% and 89.1%. The inhibition (usually the change of the read-out against control, counted positive when it falls) in [7] was -1% (inactive). In addition, the fluorescence ratio (interference) in assay [8] is 1 (inactive). Also, in assay [1], the red/green cell ratio (normalised) is 1.02 (inactive). The normalised cell number in assay [1] (setting [15]) worked out at 0.95; in assay [1] (setting [16]) it was 0.96. For the same compound, the remaining activity (commonly the signal under treatment as a percentage of the control signal) in assay [9] was 97.8% (inactive); in assay [10], 107% (inactive). The fold fluorescence in assay [11] is 4 [at 283.7 µM] (inactive). The compound was called inactive in [12]. The z-score in assay [13] (MELAS cybrid survival, CellTiter-Glo 48 h, stronger effect = higher value) is -0.165 (inactive) and -0.0524 (inactive); in [13] (Rieske KO mouse fibroblast survival, CellTiter-Glo 72 h), -0.179 and -0.331; in assay [14], 0.29 (inactive) and 0.4 (inactive).

Regarding `COc1cc([C@@H]2c3cc4c(cc3[C@H](OC(C)=O)C3COC(=O)[C@@H]32)OCO4)cc(OC)c1OC` (stereo partly specified), in assay [1] (setting [17]), the red/green cell ratio (normalised) is 0.81 (inactive). Further, the normalised cell number in assay [1] (setting [15]) amounted to 0.2; in assay [1] (setting [16]), 0.16.

Consider `CN1C[C@H](C(=O)N[C@]2(C)O[C@@]3(O)C4CCCN4C(=O)[C@H](Cc4ccccc4)N3C2=O)C=C2c3cccc4[nH]cc(c34)C[C@H]21` (stereo partly specified), for which, in assay [1], the red/green cell ratio (normalised) is 0.93 (inactive). In addition, the values for the normalised cell number in assay [1] (setting [15]) and in assay [1] (setting [16]) were 1.08 and 1, respectively.

`C[C@]12CCC3C(CC[C@H]4C[C@H](O)CC[C@]34C)C1CCC2=O` (stereo partly specified): in assay [1], the red/green cell ratio (normalised) is 1.16 (inactive). Besides, the normalised cell number in assay [1] (setting [15]) was 0.84; in [1] (setting [16]), 0.97.

With `C[N+]12CC[C@@]34c5ccccc5N5C(=O)CC6OCC=C(C1)[C@@H](CC32)[C@@H]6C54` (stereo partly specified), the red/green cell ratio (normalised) in assay [1] (setting [17]) is 1.07 (inactive). The normalised cell number in assay [1] (setting [15]) was determined as 0.95; in assay [1] (setting [16]), 1.01.

Regarding `O=C1NCC[C@H]1O`, in assay [1] (setting [17]), the red/green cell ratio (normalised) was 0.95 (inactive). In addition, the normalised cell number in assay [1] (setting [15]) stood at 1.13; in [1] (setting [16]), 1.08.

In the case of `O=C(O)COc1ccc(O)cc1`, the red/green cell ratio (normalised) in assay [1] (setting [17]) is 1.05 (inactive). In addition, the normalised cell number turned out to be 1.09 in assay [1] (setting [15]) and 1.15 in assay [1] (setting [16]).

Take `CC(C)=CCC[C@H](C)[C@H]1CC[C@]2(C)C[C@H]3[C@@H](C(=O)C[C@@]3(C)O)/C(C=O)=C\C[C@@H]12`: the red/green cell ratio (normalised) in assay [1] (setting [17]) is 0.95 (inactive). The figures for the normalised cell number in [1] (setting [15]) and in assay [1] (setting [16]) were 0.85 and 0.8, respectively.

On to `Cc1cc(O)cc2oc(=O)c3c(O)cc(O)cc3c12`, for which the red/green cell ratio (normalised) in [1] (setting [17]) is 0.89 (inactive). Moreover, the normalised cell number in [1] (setting [15]) amounted to 0.99; in assay [1] (setting [16]) it was 0.88.

With `C/C1=C\[C@@H](C)C/C=C/[C@H]2[C@@H]3O[C@]3(C)[C@@H](C)[C@H]3[C@H](Cc4c[nH]c5ccccc45)NC(=O)[C@]32C(=O)/C=C/C(=O)[C@@H]1O`, the red/green cell ratio (normalised) in [1] (setting [17]) was 0.89 (inactive). Besides, the values for the normalised cell number in assay [1] (setting [15]) and in assay [1] (setting [16]) were 1.11 and 1, respectively.

`C[N+]1(C)CCc2cc3c(cc2[C@H]1C1OC(=O)c2c1ccc1c2OCO1)OCO3` (stereo partly specified): the red/green cell ratio (normalised) in [1] (setting [17]) was 0.88 (inactive). For the same compound, the results for the normalised cell number in assay [1] (setting [15]) and in assay [1] (setting [16]) were 1.35 and 1.18, respectively. Further, the activity remaining in assay [2] is 129% (inactive).
